Data from PubChem BioAssay AID1159580 (chemical genetic matrix, 2015).
Out of some 5,500 compounds screened, about 2,000 (36%) were called active. Roughly 18% stayed inconclusive and do not appear here. Rule as the data show it: active = normalized growth mostly below about 0.91 (no sharp cut-off); inconclusive = no clear call, values can overlap the other calls; inactive = mostly above about 0.92. The list shows a part of the results.

Experiment: chemical genetic growth profiling, strain panel (AID 1159580);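 also: tested at 20 µM; growth read once vehicle control cultures reached saturation at 30 °C; 1 = growth at the plate median or of vehicle wells; lower values mean less growth of the strain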
Conditions: S. cerevisiae deletion strains, growth OD
[1] = locus YAL013W, strain DEP1, active compounds read low
[2] = locus YBR229C, strain ROT2, active compounds read low
[3] = locus YDL101C, strain DUN1, active compounds read low
[4] = locus YDL134C, strain PPH21, active compounds read low
[5] = locus YDR150W, strain NUM1, active compounds read low
[6] = locus YEL061C, strain CIN8, active compounds read low
[7] = locus YGR078C, strain PAC10, active compounds read low
[8] = locus YHR030C, strain SLT2, active compounds read low
[9] = locus YHR087W, strain rtc3, active compounds read low
[10] = locus YJR043C, strain POL32, active compounds read low
[11] = locus YJR075W, strain HOC1, active compounds read low
[12] = locus YKL190W, strain CNB1, active compounds read low
[13] = locus YLR039C, strain RIC1, active compounds read low
[14] = locus YLR058C, strain SHM2 (second series), active compounds read low
[15] = locus YLR085C, strain ARP6, active compounds read low
[16] = locus YLR262C, strain YPT6, active compounds read low
[17] = locus YML094W, strain GIM5, active compounds read low
[18] = locus YMR219W, strain ESC1, active compounds read low
[19] = locus YMR263W, strain SAP30, active compounds read low
[20] = locus YNL153C, strain GIM3, active compounds read low
[21] = locus YNL298W, strain CLA4 (second series), active compounds read low
[22] = locus YNL322C, strain KRE1, active compounds read low
[23] = locus YNR030W, strain Alg12, active compounds read low
[24] = locus YPL055C, strain LGE1, active compounds read low
[25] = locus YPL241C, strain CIN2, active compounds read low
[26] = locus YPR135W, strain CTF4, active compounds read low
[27] = locus YAR019C, strain CDC15, active compounds read low
[28] = locus YBL105C, strain PKC1, active compounds read low
[29] = locus YBR135W, strain CKS1, active compounds read low
[30] = locus YBR136W, strain MEC1, active compounds read low
[31] = locus YBR160W, strain CDC28, active compounds read low
[32] = locus YDL017W, strain CDC7, active compounds read low
[33] = locus YDL028C, strain MPS1, active compounds read low
[34] = locus YDL108W, strain KIN28, active compounds read low
[35] = locus YDL132W, strain cdc53, active compounds read low
[36] = locus YDL214C, strain PRR2, active compounds read low
[37] = locus YDR052C, strain DBF4, active compounds read low
[38] = locus YDR054C, strain cdc34, active compounds read low
[39] = locus YDR226W, strain ADK1, active compounds read low
[40] = locus YDR477W, strain SNF1, active compounds read low
[41] = locus YER123W, strain YCK3, active compounds read low
[42] = locus YER133W, strain GLC7, active compounds read low
[43] = locus YFL009W, strain cdc4, active compounds read low
[44] = locus YFL029C, strain CAK1, active compounds read low
[45] = locus YFR003C, strain YPI1, active compounds read low
[46] = locus YFR019W, strain FAB1, active compounds read low
[47] = locus YFR028C, strain CDC14, active compounds read low
[48] = locus YGR040W, strain KSS1, active compounds read low
[49] = locus YGR052W, strain FMP48, active compounds read low
[50] = locus YGR092W, strain DBF2, active compounds read low
[51] = locus YHR079C, strain IRE1, active compounds read low
[52] = locus YHR082C, strain KSP1, active compounds read low
[53] = locus YHR205W, strain SCH9, active compounds read low
[54] = locus YIL147C, strain SLN1, active compounds read low
[55] = locus YJL095W, strain BCK1, active compounds read low
[56] = locus YJL128C, strain PBS2, active compounds read low
[57] = locus YJL157C, strain FAR1, active compounds read low
[58] = locus YJR016C, strain ILV3, active compounds read low
[59] = locus YJR066W, strain TOR1 (second series), active compounds read low
[60] = locus YJR066W, strain TOR1, active compounds read low
[61] = locus YKL048C, strain ELM1, active compounds read low
[62] = locus YKL067W, strain YNK1, active compounds read low
[63] = locus YKL101W, strain HSL1, active compounds read low
[64] = locus YKL193C, strain SDS22, active compounds read low
[65] = locus YKL203C, strain TOR2, active compounds read low
[66] = locus YLR113W, strain HOG1, active compounds read low
[67] = locus YLR133W, strain CKI1, active compounds read low
[68] = locus YLR403W, strain SFP1, active compounds read low
[69] = locus YML070W, strain DAK1, active compounds read low
[70] = locus YMR001C, strain CDC5, active compounds read low
[71] = locus YMR205C, strain PFK2 (second series), active compounds read low
[72] = locus YMR277W, strain FCP1, active compounds read low
[73] = locus YNL006W, strain LST8, active compounds read low
[74] = locus YNL020C, strain ARK1, active compounds read low
[75] = locus YNL161W, strain CBK1, active compounds read low
[76] = locus YNL183C, strain NPR1, active compounds read low
[77] = locus YNL207W, strain RIO2, active compounds read low
[78] = locus YNL222W, strain SSU72, active compounds read low
[79] = locus YNL307C, strain MCK1 (second series), active compounds read low
[80] = locus YOL078W, strain AVO1, active compounds read low
[81] = locus YOL136C, strain PFK27, active compounds read low
[82] = locus YOR061W, strain CKA2, active compounds read low
[83] = locus YOR119C, strain RIO1, active compounds read low
[84] = locus YOR231W, strain MKK1, active compounds read low
[85] = locus YOR329C, strain SCD5, active compounds read low
[86] = locus YPL031C, strain PHO85, active compounds read low
[87] = locus YPL153C, strain RAD53, active compounds read low
[88] = locus YPL204W, strain HRR25, active compounds read low
[89] = locus YPL209C, strain IPL1, active compounds read low
[90] = locus YPL256C, strain CLN2, active compounds read low
[91] = locus YPR025C, strain CCL1, active compounds read low
[92] = locus YPR106W, strain ISR1, active compounds read low
[93] = locus YPR111W, strain DBF20, active compounds read low
[94] = strain NNK1, active compounds read low
[95] = strain TSCII, active compounds read low

Measured: normalized growth

O=C(NNc1c(Cl)cc(Cl)cc1Cl)NC(=O)c1ccccc1F
inactive: [1] 0.997 | [2] 0.982 | [3] 0.998 | [4] 1.02 | [5] 1.02 | [6] 0.996 | [7] 1 | [8] 0.905 | [9] 1.02 | locus YJL187C, strain SWE1, active compounds read low 0.999 | [10] 1 | [11] 0.99 | [12] 1.02 | [13] 0.936 | [14] 1.02 | [15] 0.992 | [16] 0.965 | [17] 1 | [18] 1.02 | [19] 1.01 | locus YNL128W, strain TEP1, active compounds read low 1.01 | [20] 0.989 | [21] 0.986 | [22] 1 | [23] 1.04 | [24] 1.01 | [25] 0.986 | [26] 0.966

O=C(NNc1ccc(Cl)cc1)c1ccc(F)cc1F
inactive: [27] 0.937 | [28] 0.942 | [29] 0.952 | [30] 0.946 | [31] 0.942 | [32] 0.95 | [33] 0.959 | [3] 0.949 | [34] 0.959 | [35] 0.967 | [36] 0.701 | [37] 0.938 | [38] 0.949 | [39] 0.967 | [40] 0.701 | [42] 0.755 | [43] 0.971 | [44] 0.944 | [45] 0.952 | [47] 0.958 | [48] 0.718 | [49] 0.63 | [51] 0.747 | [52] 0.762 | [53] 0.663 | [54] 0.953 | [56] 0.897 | [57] 0.736 | [58] 0.94 | [60] 0.759 | [62] 0.752 | [63] 0.784 | [64] 0.949 | [65] 0.855 | [68] 0.744 | [70] 0.942 | [71] 0.826 | [72] 0.956 | [73] 0.968 | [74] 0.765 | [75] 0.947 | [76] 0.777 | [77] 0.946 | [78] 0.946 | [80] 0.948 | [83] 0.796 | [84] 0.695 | [85] 0.95 | [86] 0.766 | [87] 0.696 | [88] 0.723 | [89] 0.941 | [91] 0.947 | [92] 0.965 | [93] 0.974 | [94] 0.937 | [95] 0.947
active: [41] 0.404 | [46] 0.547 | [50] 0.345 | [8] 0.372 | [55] 0.271 | [59] 0.606 | [61] 0.747 | [66] 0.373 | [67] 0.701 | [69] 0.54 | [79] 0.451 | [81] 0.616 | [82] 0.399 | [90] 0.487

O=C1CSC(c2ccc(Cl)c(Cl)c2)N1c1ccc(F)cc1 (stereo not drawn)
active: [4] 0.886
inactive: [1] 0.988 | [2] 0.975 | [3] 0.964 | [5] 0.968 | [6] 0.988 | [7] 0.975 | [8] 0.95 | [9] 0.985 | [10] 0.974 | [11] 0.939 | [12] 0.985 | [13] 0.994 | [14] 1 | [15] 0.942 | [16] 0.947 | [17] 0.95 | [18] 0.994 | [19] 0.989 | [20] 0.962 | [21] 0.93 | [22] 0.988 | [23] 0.906 | locus YOL006C, strain TOP1, active compounds read low 0.889 | [24] 0.971 | [25] 0.977 | [26] 0.85

O=C1CSC(c2ccc(C(F)(F)F)cc2)N1c1ccc(C(F)(F)F)cc1 (stereo not drawn)
inactive: [27] 0.998 | [28] 1 | [29] 0.997 | [30] 1 | [31] 1 | [32] 1 | [33] 0.999 | [3] 1 | [34] 0.996 | [35] 0.997 | [36] 0.952 | [37] 1.01 | [38] 1 | [39] 1 | [40] 0.966 | [41] 0.911 | [42] 0.968 | [43] 1 | [44] 0.986 | [45] 0.994 | [46] 0.95 | [47] 0.993 | [48] 0.962 | [49] 0.972 | [50] 0.979 | [8] 0.878 | [51] 0.897 | [52] 0.936 | [53] 0.885 | [54] 1 | [55] 0.933 | [56] 0.939 | [57] 0.976 | [58] 1 | [59] 0.951 | [60] 0.936 | [61] 0.968 | [62] 0.946 | [63] 0.923 | [64] 1 | [65] 1.02 | [67] 0.949 | [68] 0.949 | [69] 0.924 | [70] 1 | [71] 0.942 | [72] 0.999 | [73] 1 | [74] 0.957 | [75] 1.01 | [76] 0.898 | [77] 0.995 | [78] 1 | [79] 0.941 | [80] 1.01 | [81] 0.937 | [82] 0.943 | [83] 1.03 | [84] 0.914 | [85] 1 | [86] 0.97 | [87] 0.96 | [88] 0.959 | [89] 1.01 | [90] 0.871 | [91] 0.998 | [92] 0.988 | [93] 0.979 | [94] 0.98 | [95] 0.999
active: [66] 0.829

Cc1ccc(N2C(=O)CSC2c2ccc(Cl)c(Cl)c2)cc1Cl (stereo not drawn)
active: [8] 0.808 | [66] 0.791 | [90] 0.826
inactive: [27] 0.982 | [28] 0.974 | [29] 0.982 | [30] 0.976 | [31] 0.978 | [32] 0.975 | [33] 0.977 | [3] 0.97 | [34] 0.98 | [35] 0.982 | [36] 0.95 | [37] 0.98 | [38] 0.971 | [39] 0.973 | [40] 0.96 | [41] 0.956 | [42] 0.981 | [43] 0.977 | [44] 0.977 | [45] 0.973 | [46] 0.97 | [47] 0.988 | [48] 0.965 | [49] 1.01 | [50] 0.935 | [51] 0.887 | [52] 1.07 | [53] 0.94 | [54] 0.981 | [55] 0.918 | [56] 0.922 | [57] 0.961 | [58] 0.988 | [59] 0.913 | [60] 0.995 | [61] 0.957 | [62] 0.959 | [63] 0.953 | [64] 0.977 | [65] 1.01 | [67] 0.947 | [68] 0.95 | [69] 0.943 | [70] 0.975 | [71] 0.977 | [72] 0.981 | [73] 0.976 | [74] 0.933 | [75] 0.977 | [76] 0.994 | [77] 0.968 | [78] 0.988 | [79] 0.942 | [80] 0.982 | [81] 0.928 | [82] 0.953 | [83] 1.03 | [84] 0.937 | [85] 0.972 | [86] 0.957 | [87] 0.984 | [88] 0.933 | [89] 0.976 | [91] 0.977 | [92] 0.971 | [93] 0.962 | [94] 0.959 | [95] 0.981
